AddAB inh: growth inhibition of E. coli expressing H. pylori AddAB, primary screen, AddAB inhibitor project, absorbance | inhibition, % at 11.9 µM | 330,000 compounds, 0.29% hits; in the data active means inhibition above about 12%;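 further: 0% = vehicle wells of infected cells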
phage Ecoli inh: growth loss of phage-infected E. coli, primary screen, RecBCD inhibitor project, absorbance, with phage, HTS; inhibition, % at 11.9 µM; 360,000 compounds, 0.26% hits; in the data active means inhibition above about 11%
E coli growth-1: E. coli V3065 growth inhibition, primary screen, counter-screen for AddAB inhibitor project, absorbance, OD600. 18 h. inhibition, % at 11.9 µM. 330,000 compounds, 0.27% hits. AID 449728, 2010;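 active means inhibition above the campaign's mean inhibition across all tested compounds plus 3 SD, cut at about 9.9% in these data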;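 further: uninfected addAB+ strain grown without phage in ampicillin broth; 0% = DMSO wells and 100% = ciprofloxacin 0.95 µg/ml wells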
Tat export inh: E. coli Tat export inhibitors, primary screen, MC4100, TorA-mCherry reporter, fluorescence, single point; inhibition, % at 10 µM; 340,000 compounds, 0.036% hits;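 active means mean replicate inhibition at least 50% and at least half of replicates individually reaching 50%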;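 further: exported cargo escapes ClpAP degradation while cytoplasmic cargo is degraded and loses fluorescence; 0% = median of neutral control wells and 100% = median of NaSCN control wells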
E coli growth-2: E. coli growth inhibition, primary screen, OD600; Escherichia coli growth, 23 h; stronger effect = lower value; 330,000 compounds, 0.21% hits; OD600 absorbance (no concentration beside the values);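 active means OD600 absorbance below the run mean of sample wells minus 3.6 SD, in any replicate, cut at about 0.56 in these data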
AddAB confirm: growth loss of phage-infected E. coli expressing H. pylori AddAB, confirmation, AddAB inhibitor project, absorbance, E. coli V3065, T4 phage, triplicate; shares compounds with AddAB inh; OD; T4 phage with gene 2 nonsense mutations; inhibition, % at 11.9 µM; 880 compounds, 64% hits; AID 488942, 2010;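 active means mean inhibition above a set limit taken from the earlier primary screen, cut at about 13% in these data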;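 further: higher means less bacterial growth since AddAB block lets phage replicate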
RecBCD counter: growth loss of RecBCD+ E. coli with mutant T4 phage, counter-screen for AddAB inhibitor project, absorbance, V66 E. coli. shares compounds with AddAB inh. OD growth. inhibition, % at 11.9 µM. 880 compounds, 73% hits. AID 488955, 2010;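 active means mean inhibition above the mean of solvent-only control wells plus 3 SD, cut at about 4% in these data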;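 further: optical density read after an 18 h incubation at 37 °C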
bact viab count: bacterial viability inhibition counter-screen, confirmation, counter-screen for AddAB inhibitor project, absorbance | shares compounds with AddAB inh | absorbance (AddAB counterscreen) | inhibition, % at 11.9 µM | 880 compounds, 35% hits | AID 488956, 2010; in the data active means inhibition above about 25%
RecBCD conf: growth loss of phage-infected RecBCD+ E. coli, confirmation, RecBCD inhibitor project, absorbance, E. coli V66, T4 gene 2 phage; shares compounds with phage Ecoli inh; inhibition, % at 11.9 µM; 890 compounds, 45% hits; E. coli V66 + T4 2- phage, growth OD; AID 651982, 2013;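 active means mean inhibition over triplicates exceeding the hit threshold derived in the original primary screen, cut at about 11% in these data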
Ecoli viability: E. coli viability inhibition, counter-screen for RecBCD inhibitor project, absorbance, high throughput | shares compounds with phage Ecoli inh | absorbance (OD) growth | inhibition, % at 11.9 µM | 890 compounds, 29% hits | AID 651983, 2013; in the data active means inhibition above about 20%;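 further: E. coli strain V66 grown with compound alone and no phage infection; 0% = bacteria with DMSO vehicle only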
AddAB phage OD: growth loss of phage-infected AddAB-carrying E. coli, confirmation, counter-screen for RecBCD inhibitor project, absorbance, E. coli V3065, T4 phage; shares compounds with phage Ecoli inh; E. coli expressing H. pylori AddAB + T4 phage, OD growth; gene 2 mutant T4, recBCD-deleted host; inhibition, % at 11.9 µM; 890 compounds, 45% hits;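 active means mean inhibition above the solvent-only control wells' mean plus 3 SD, cut at about 22% in these data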;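 further: higher means less bacterial growth from phage killing when AddAB is blocked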
* hit, by the source's call; . = not tested or not shown. This is a sample that favours compounds with a hit; in the whole collection about 0.5% have one here.

SMILES | AddAB inh | phage Ecoli inh | E coli growth-1 | Tat export inh | E coli growth-2 | AddAB confirm | RecBCD counter | bact viab count | RecBCD conf | Ecoli viability | AddAB phage OD
Oc1c(C(Nc2nc3ccccc3s2)c2ccco2)ccc2cccnc12 (stereo unspecified) | 19* | 15* | 21* | -7 | 0.66 | 14* | 13* | 12 | 8 | 9 | 16
CCCC(=O)NC(c1ccco1)c1cc([N+](=O)[O-])c2cccnc2c1O (stereo unspecified) | 3 | 4 | -3 | -11 | 0.62 | . | . | . | . | . | .
CCn1cc(C(=O)O)c(=O)c2cc(F)c(N3CCN(C(=S)NC(=O)c4ccc(Br)cc4)CC3)cc21 | 99* | 99* | 98* | 44 | . | 99* | 99* | 100* | 102* | 102* | 103*
O=C(CN1C(=O)S/C(=C\c2ccccc2)C1=O)NNC(=O)c1ccccc1O | 19* | 14* | 17* | -8 | 0.7 | 16* | 14* | 12 | 6 | 7 | 7
CCn1cc(C(=O)O)c(=O)c2cc(F)c(N3CCN(C(=S)NC(=O)c4ccc(OC)cc4)CC3)cc21 | 99* | 101* | 99* | 81* | 0.076* | 100* | 100* | 102* | 104* | 105* | 105*
C[C@H]1O[C@@H](n2cc(F)c(=O)[nH]c2=O)[C@H](O)[C@@H]1O | 36* | 32* | 42* | 6 | . | 41* | 25* | 38* | 47* | 31* | 53*
C=C1c2cccc(O)c2C(O)=C2C(=O)[C@]3(O)C(O)=C(C(N)=O)C(=O)[C@@H](N(C)C)[C@@H]3[C@@H](O)[C@H]12 | 57* | 100* | 47* | 140* | 0.059* | 97* | 99* | 97* | 104* | 105* | 104*
Cc1ccc(-c2nc3c(Cl)cc(Cl)cc3c(=O)n2O)cc1 | 12* | 12* | 15* | -6 | 0.63 | 16* | 14* | 8 | 3 | 6 | 12
Cc1ccc(CNC(=O)C(=O)NCC2OCCN2S(=O)(=O)c2cccs2)cc1 (stereo unspecified) | 95* | 2 | 87* | -5 | 0.73 | 3 | -1 | -2 | . | . | .
O=C(N/N=C/c1ccc([N+](=O)[O-])o1)C(O)c1ccccc1 (stereo unspecified) | 86* | 11 | 15* | -20 | . | 96* | 11* | 29* | . | . | .
COc1ccc(NC(=O)CSc2nnc(-c3ccc(F)cc3)o2)cn1 | 21* | 24* | 9 | -76 | 0.59 | 29* | 17* | 20 | 21* | 21* | 39*
CN1CCc2cc3c(c4c2[C@H]1[C@H](O)c1ccccc1-4)OCO3 | 13* | 1 | 8 | 6 | . | 27* | -1 | 6 | . | . | .
CCn1cc(C(=O)O)c(=O)c2cc(F)c(N3CCN(S(=O)(=O)c4ccc(NC(C)=O)cc4)CC3)cc21 | 99* | 96* | 100* | 8 | 0.06* | 101* | 97* | 101* | 72* | 101* | 104*
OCCNc1nc(Nc2ccccc2)nc2ccccc12 | -3 | -1 | -2 | -6 | 0.67 | . | . | . | . | . | .
O=C(Oc1c(CN2CCOCC2)cc(Cl)c2cccnc12)c1cccs1 | -2 | -3 | -8 | 3 | 0.67 | . | . | . | . | . | .
COCCN=c1scc(C)n1N=CC1CC2C=CC1C2 (stereo unspecified) | . | . | . | . | 0.71 | . | . | . | . | . | .
CC1CCc2c(N3CCC(O)CC3)c(F)cc3c(=O)c(C(=O)O)cn1c23 (stereo unspecified) | 101* | 103* | 102* | 60* | 0.059* | 96* | 99* | 97* | 102* | 103* | 103*
CCN1C(=O)C(=Cc2cc(C)n(C)c2C)SC1=Nc1ccc(OC)cc1 | . | . | . | . | 0.73 | . | . | . | . | . | .
Cn1nnnc1SCC1=C(C(=O)O)N2C(=O)C(NC(=O)C3CC3c3ccccc3)C2SC1 (stereo unspecified) | 1 | 4 | 1 | -22 | 0.64 | . | . | . | . | . | .
O=C(Nc1ccc([N+](=O)[O-])cc1Cl)c1cccc([N+](=O)[O-])c1 | . | 0 | . | . | . | . | . | . | . | . | .
CCOc1ccc(C(=O)/C=C/c2ccc(OC)c(OC)c2)cc1 | 1 | 1 | -1 | 4 | 0.68 | . | . | . | . | . | .
CC(C)C(=O)NC(c1ccco1)c1ccc2cccnc2c1O (stereo unspecified) | 16* | 21* | 15* | -11 | . | 6 | 15* | 5 | 5 | 8 | 17
CC1COc2c(N3CCN(C)CC3)c(F)cc3c(=O)c(C(=O)O)cn1c23 (stereo unspecified) | 99* | 98* | 98* | 117* | 0.061* | 100* | 100* | 101* | 101* | 102* | 102*
O=[N+]([O-])c1ccc(N2CCN(Cc3ccccc3)CC2)s1 | 0 | 1 | -1 | 7 | 0.66 | . | . | . | . | . | .
COc1ccc(/C=C2\SC(=O)N(CC(=O)NNC(=O)c3ccccc3O)C2=O)cc1OC | 23* | 16* | 18* | -6 | . | 20* | 14* | 16 | 6 | 9 | 16
CCC(C)N1CCC2(CC1)N=c1c(c3c4c5c(C)c(O)c3c(O)c1=NC(=O)C(C)=CC=C[C@H](C)[C@H](O)[C@@H](C)[C@@H](O)[C@@H](C)[C@H](OC(C)=O)[C@H](C)[C@@H](OC)C=CO[C@@](C)(O5)C4=O)N2 (stereo partly specified) | 97* | 105* | 98* | 107* | . | 96* | 97* | 99* | 96* | 99* | 102*

Screens as filed in PubChem BioAssay.
